Among the data in PubChem BioAssay AID1053175 (ICCB-Longwood Screening Facility, Harvard Medical School, 2014) are OD600 absorbance values, retold here.

“And” between values parts separate entries of the source, which are not always exact repeats. Equal values may be shown once. Among all 330,000 compounds or so, about 700 (0.21%) were called active. This is one part of a sample in which actives are shown more often than they occur.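 The calls were made as follows: active = OD600 absorbance below the run mean of sample wells minus 3.6 SD, in any replicate (cut at about 0.56 in these data); inactive = the rest.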 Some structures have more than one record in an assay (separate samples or runs), and their calls can disagree.

This experiment can be described thus: E. coli growth inhibition, primary screen, OD600 (AID 1053175). The conditions noted are these: Escherichia coli growth, OD600, 23 h; stronger effect = lower value.
Consider `COc1ccc(C(=O)NN=Cc2ccc(OC)c(CN3CCCc4ccccc43)c2)cc1`, for which the OD600 absorbance is 0.733 (inactive). `COC(=O)c1ccc(C=NNC(=O)C2CC(=O)N(c3ccc(F)cc3)C2)cc1` (centres undefined): the OD600 absorbance was 0.657 (inactive). In the case of `CCN1/C(=C/c2ccc3ccc(C)cc3[n+]2CC)Sc2ccccc21`, the OD600 absorbance is 0.506 (active). For the molecule `C#CCNC(=O)C1=CC(c2coc3ccccc3c2=O)CC(OCc2ccc(CO)cc2)O1` (centres undefined), the OD600 absorbance was 0.691 (inactive) and 0.72 (inactive). On to `COc1ccc(S(=O)(=O)ON=C2CCCc3ccccc32)cc1`, for which the OD600 absorbance is 0.751 (inactive). For `COc1cc(C=Nn2cnnc2)ccc1OCCOc1ccccc1`, the OD600 absorbance was 0.782 (inactive). Turning to `CCc1n[nH]c(=S)n1N=Cc1c(O)ccc2ccccc12`, the OD600 absorbance was 0.677 (inactive). Regarding `CCOc1cc(C=NNc2ncnc(Cl)c2N)ccc1O`, the OD600 absorbance was 0.682 (inactive). For `CC(=NNC(=O)c1c[nH]c2ccccc12)c1ccccn1`, the OD600 absorbance was 0.586 (inactive). On to `COC(=O)NN=Cc1c[nH]c2ccccc12`, for which the OD600 absorbance was 0.738 (inactive). Regarding `Clc1cccc(Cl)c1C=NNc1nccs1`, the OD600 absorbance was 0.705 (inactive). `CCCC(O)c1cc2cc(OC)c(OC)cc2c(=O)o1` (centres undefined): the OD600 absorbance was 0.667 (inactive). As for `CN1C(=O)C2C(C=Cc3ccccc3)N3C(=O)CN(Cc4ccc(-c5ccccc5)cc4)C(=O)[C@@]3(Cc3ccccc3)C2C1=O` (some centres undefined), the OD600 absorbance is 0.678 (inactive). Take `ON=Cc1cccn1-c1nccs1`: the OD600 absorbance was 0.697 (inactive).

Turning to `COc1ccc(CN2C(CC(=O)O)c3ccccc3S2(=O)=O)cc1` (centres undefined), the OD600 absorbance is 0.676 (inactive). Consider `Cc1ccc2cc(C=NNC(=O)[C@@H]3CCCN3)c(Cl)nc2c1`, for which the OD600 absorbance is 0.699 (inactive). For the molecule `CCSc1nsc(NC(=O)Nc2cccc(C(C)=O)c2)n1`, the OD600 absorbance was 0.575 (inactive).

In the case of `Cc1ccc(CN2CCN(CC(=O)NN=Cc3ccc(C)o3)CC2)cc1`, the OD600 absorbance is 0.613 (inactive). `CCOC1OC(C(=O)N2CCN(Cc3ccc4c(c3)OCO4)CC2)=CC(c2ccc(Br)cc2)C1CCCO` (centres undefined): the OD600 absorbance was 0.677 (inactive) and 0.735 (inactive).

For `O=[N+]([O-])c1ccc(C=NN2CCN(c3ccc(Cl)cc3)CC2)cc1`, the OD600 absorbance was 0.805 (inactive). Turning to `C=CCc1cc(C)ccc1OCCCn1ccnc1`, the OD600 absorbance was 0.666 (inactive). Turning to `O=C(Nc1ccccc1C(=O)NN=Cc1ccncc1)c1ccccc1`, the OD600 absorbance was 0.706 (inactive). The result for `COc1ccc(C2C=CCN(S(=O)(=O)C=Cc3ccccc3)C(Cc3ccccc3)C(=O)N2Cc2ccc(F)cc2)cc1` (centres undefined) reads 0.733 (inactive); that for `O=C(Nc1ccc(C(=O)N2CCOCC2)cc1)Nc1cccc(C(F)(F)F)c1`, 0.664 (inactive); that for `CC(=NNC(=O)CCc1ccc(S(=O)(=O)N2CCOCC2)cc1)c1ccc(OC(F)F)cc1`, 0.715 (inactive). As to `Cc1cc(C)c(C)c(OCC(=O)ON=C(N)c2ccccn2)c1`, the OD600 absorbance is 0.733 (inactive). Consider `O=C(C=Cc1cccs1)N1CCC2(CC1)Oc1ccc(F)cc1C(=O)C21CC(c2ccccc2)=NO1` (centres undefined), for which the OD600 absorbance was 0.718 (inactive). On to `OCCCNc1nc(-c2ccccc2)c2cc(Cl)ccc2n1`, for which the OD600 absorbance was 0.647 (inactive). For `Cc1ccc(C)c(-c2cc(C(=O)NN=Cc3cccnc3)c3ccccc3n2)c1`, the OD600 absorbance was 0.67 (inactive).

On to `CCCN1CCn2c3c(c4cc(Br)ccc42)CCCC31` (centres undefined), for which the OD600 absorbance was 0.655 (inactive). The result for `O=C(CC(O)(C(F)(F)F)C(F)(F)F)Nc1ccc(Cl)c(Cl)c1` reads 0.329 (active); that for `Cc1ccc(NC(=O)C=NOCC(=O)NCc2ccccc2Cl)cc1`, 0.705 (inactive). Consider `c1ccc(Cc2ccc(OCCn3ccnc3)cc2)cc1`, for which the OD600 absorbance was 0.583 (inactive). Regarding `CN(C)c1ccc(C=NNC(=O)Cn2nnc3ccccc32)cc1`, the OD600 absorbance was 0.725 (inactive).

On to `Cc1nnc(SCC2=C(C(=O)O)N3C(=O)C(NC(=O)Cn4nc(C)c(Cl)c4C)C3SC2)s1` (centres undefined), for which the OD600 absorbance is 0.488 (active). The figure for `COc1cc(C(C)=NNC(=O)c2cccc(S(=O)(=O)N3CCCC3)c2)cc(OC)c1OC` is 0.705 (inactive); for `COc1ccc(C=C2N=C(SC)NC2=O)cc1` it is 0.705 (inactive). As for `COc1cc(C=NNC(=O)c2ccncc2)ccc1OC(=O)c1cccc(Br)c1`, the OD600 absorbance is 0.605 (inactive). `COc1cc(C=NNC(=O)c2ccc(=O)[nH]n2)cc(OC)c1OC`: the OD600 absorbance is 0.774 (inactive).

Regarding `CCOC1OC(C(=O)NCc2nc3ccccc3[nH]2)=CC(c2cn(C(C)=O)c3ccccc23)C1CCCO` (centres undefined), the OD600 absorbance was 0.677 (inactive) and 0.601 (inactive). In the case of `O=C(Nc1cc(Cl)cc(Cl)c1)C(NCCCO)c1ccccc1` (centres undefined), the OD600 absorbance is 0.697 (inactive). Consider `O=[N+]([O-])c1cccc(C=NN2CCN(c3ccccn3)CC2)c1`, for which the OD600 absorbance is 0.693 (inactive). Consider `COc1cc(C=NNC(=O)NC23CC4CC(CC(C4)C2)C3)ccc1OCC(N)=O`, for which the OD600 absorbance was 0.652 (inactive). As to `COC(=O)Oc1ccc(C=NNC(=O)CN(c2ccccc2Br)S(C)(=O)=O)cc1OC`, the OD600 absorbance was 0.67 (inactive). With `CC(C(=O)N1CCNCC1)n1cc(CCC(=O)O)nn1` (centres undefined), the OD600 absorbance was 0.694 (inactive). The result for `Cc1c(Cl)cccc1NC(=S)N(Cc1ccccc1)Cc1cccnc1` reads 0.58 (active).

`C[C@@]12C(=O)Nc3cc(Cl)ccc3C(=O)N1C1c3cc(Cl)ccc3OCC1C2c1ccccc1` (some centres undefined): the OD600 absorbance is 0.696 (inactive). As to `CCC1=C(OC(=O)N(CC)CC)N2C(=O)OC(=NCC(=O)OC)[C@]2(C)C2C1=CCC1C(=O)NC(=O)C12` (some centres undefined), the OD600 absorbance was 0.617 (inactive). For the molecule `O=C(Nc1nnc(COc2ccccc2)s1)Nc1ccccc1F`, the OD600 absorbance was 0.649 (inactive).

For `COc1cccc(C=NNc2nc3ccccc3n3cnnc23)c1`, the OD600 absorbance is 0.749 (inactive). For the molecule `Nc1nnnn1N=Cc1ccc(O)cc1`, the OD600 absorbance is 0.733 (inactive). The result for `O=C(O)CC1c2cc(F)ccc2S(=O)(=O)N1Cc1ccccc1` (centres undefined) reads 0.672 (inactive).

For the molecule `CCN=c1scc(C)n1N=Cc1ccsc1`, the OD600 absorbance is 0.697 (inactive).

In the case of `O=C(CCNc1n[nH]c(=O)[nH]c1=O)NN=Cc1ccc(Cl)cc1`, the OD600 absorbance was 0.691 (inactive). The result for `COc1ccc(C)cc1NC(=O)CCC(=O)Nc1nnc(C(F)(F)F)s1` reads 0.73 (inactive). As to `CC(C)(C)C(=O)C=c1[nH]c(=O)c(=Cc2ccccc2F)s1`, the OD600 absorbance is 0.718 (inactive). As for `CC(Oc1ccccc1)C(=O)NN=Cc1ccccn1` (centres undefined), the OD600 absorbance was 0.654 (inactive). As to `Cc1cc(C)cc(C(=O)NC2C(=O)N3C(C(=O)O)=C(CSc4nnc(C)s4)CSC23)c1` (centres undefined), the OD600 absorbance is 0.684 (inactive).

With `O=C(C=Cc1ccccc1)NCCSCc1ccccc1Cl`, the OD600 absorbance was 0.63 (inactive). Consider `O=C(C=CNNC(=O)c1ccccc1)c1ccc(Br)cc1`, for which the OD600 absorbance is 0.66 (inactive). With `CC(=NNS(=O)(=O)c1ccc(Br)cc1)c1ccc(-n2ccnc2)cc1`, the OD600 absorbance was 0.734 (inactive). The result for `O=C(O)C1=CC(c2ccc(Br)cc2)CC(OCc2ccc(CO)cc2)O1` (centres undefined) reads 0.678 (inactive) and 0.676 (inactive). Consider `Cc1cccc(C)c1NC(=S)N(Cc1cccnc1)Cc1ccccc1Cl`, for which the OD600 absorbance was 0.706 (inactive). As for `Cc1cc(C)nc(NN=Cc2ccccc2OCc2ccccc2)n1`, the OD600 absorbance is 0.638 (inactive).

For `COc1cc(C(=O)ON=C2C=CC(=O)C=C2C)cc(OC)c1OC`, the OD600 absorbance was 0.685 (inactive).

For `O=C(NN=Cc1ccco1)c1cccs1`, the OD600 absorbance is 0.606 (inactive). As for `COc1ccc(C=NNC(=O)c2ccccc2[N+](=O)[O-])cc1CN1CCc2cc(OC)c(OC)cc2C1C` (centres undefined), the OD600 absorbance was 0.712 (inactive). Consider `O=C(Nc1nnc(C2COc3ccccc3O2)o1)c1ccc(F)cc1` (centres undefined), for which the OD600 absorbance was 0.346 (active). The figure for `CCn1c(/C=C/c2ccc([N+](=O)[O-])o2)nc2ccccc2c1=O` is 0.629 (inactive); for `O=C(NNC(=O)C1CCCC1)c1ccc(F)cc1` it is 0.706 (inactive); for `CCCCn1c(C=NNc2nc3ccccc3[nH]2)nc2ccccc21` it is 0.684 (inactive). The figure for `CCNC(=S)N1CCN(C(=O)c2ccco2)CC1` is 0.73 (inactive); for `CC(=O)c1c(C)n([O-])c2ccccc2[n+]1=O` it is 0.186 (active). As for `O=C(CCCN1C(=O)CCC1=O)Nc1ccc(Cl)c(C(F)(F)F)c1`, the OD600 absorbance was 0.702 (inactive).

`O=C(CO)NN=Cc1cccc(Cl)c1Cl`: the OD600 absorbance is 0.595 (inactive). On to `Cc1cc(C(=O)NN=Cc2cccc3ccccc23)c(C)o1`, for which the OD600 absorbance was 0.686 (inactive). With `O=C(NN=C1CC(c2ccccc2)Oc2ccccc21)c1ccc(O)cc1` (centres undefined), the OD600 absorbance is 0.541 (inactive). Turning to `C=C[C@]1(C)CC(OC(=O)CSCCN(CC)CC)[C@]2(C)C(C)CC[C@]3(CCC(=O)C32)C(C)C1O` (some centres undefined), the OD600 absorbance was 0.499 (inactive) and 0.432 (active).

As to `COc1cc(NS(=O)(=O)c2ccc(NC(=O)c3ccc([N+](=O)[O-])cc3)cc2)ncn1`, the OD600 absorbance is 0.659 (inactive).

For the molecule `Oc1c(CN2CCN(c3ccc(F)cc3)CC2)cc(Cl)c2cccnc12`, the OD600 absorbance was 0.332 (active). Consider `CC(=NNC(=O)c1cccc(S(=O)(=O)N2CCCC2)c1)c1ccco1`, for which the OD600 absorbance was 0.651 (inactive). Take `CC(C)=CCC[C@](C)(OC1OC(COC2OCC(O)C(O)C2O)C(O)C(O)C1O)C1CC[C@]2(C)C1C(O)CC1[C@@]3(C)CCC(OC4OC(CO)C(O)C(O)C4O)C(C)(C)C3CC[C@]12C` (some centres undefined): the OD600 absorbance was 0.621 (inactive). Turning to `CC(NCC(=O)Nc1cc(Cl)cc(Cl)c1)c1ccccc1` (centres undefined), the OD600 absorbance is 0.522 (active). On to `C[C@]12C(=O)N(c3cccc(F)c3)C(=O)N1C1c3ccccc3OCC1C2c1ccccc1` (some centres undefined), for which the OD600 absorbance was 0.707 (inactive) and 0.703 (inactive). As to `COC(=O)C1=C(C)N(Cc2ccco2)C(=O)NC1c1cccc(C(F)(F)F)c1` (centres undefined), the OD600 absorbance is 0.7 (inactive). As for `O=C(CNC(c1ccccc1)c1ccccc1)Nc1ccc(F)cc1`, the OD600 absorbance was 0.694 (inactive). For `CCOc1ccc(Br)cc1C(=O)NN=Cc1c[nH]c2ccccc12`, the OD600 absorbance is 0.686 (inactive).

Regarding `CCOC(=O)C1C2COc3cc(OC)ccc3C2N2C(=O)CN(Cc3ccc(C)cc3)C(=O)[C@@]12C` (some centres undefined), the OD600 absorbance is 0.699 (inactive).

In the case of `O=C(NN=Cc1ccc(O)cc1)c1ccc(COc2cc(Cl)ccc2Cl)o1`, the OD600 absorbance is 0.778 (inactive).
